Source: PubChem
This is a sample that favours compounds with a hit; in the whole collection about 4.1% have one here.
LEDGF integ inh = blockers of LEDGF/p75-dependent integrase strand transfer – biochemical, TR-FRET, high throughput, primary screen | HIV-1 integrase (with human LEDGF/p75) | TR-FRET IN-LEDGF/p75 DNA integration, Eu/Cy5 | inhibition, % at 3.7 µM | 370,000 compounds, 0.64% hits | AID 743269, 2014;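 active = inhibition above the screen-wide mean plus 3 SD, cut at about 13% in these data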;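 also: signal is the Cy5 over europium emission ratio at 671 and 618 nm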
UHRF1 MBD2 ctr = UHRF1 methylated DNA binding inhibitors, primary screen, counter-screen for MBD2 inhibitor project, biochemical, TR-FRET, human UHRF1, single concentration; E3 ubiquitin-protein ligase UHRF1 (Homo sapiens), Q96T88; UHRF1 binding to methylated oligo; inhibition, % at 4.4 µM; 370,000 compounds, 0.75% hits; AID 687016, 2013; in the data active = inhibition above about 21%;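 also: UHRF1 SRA domain binding a hemimethylated CpG hairpin DNA probe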
Target sequence (Q96T88 whole entry, looked up, the tested form may be a part): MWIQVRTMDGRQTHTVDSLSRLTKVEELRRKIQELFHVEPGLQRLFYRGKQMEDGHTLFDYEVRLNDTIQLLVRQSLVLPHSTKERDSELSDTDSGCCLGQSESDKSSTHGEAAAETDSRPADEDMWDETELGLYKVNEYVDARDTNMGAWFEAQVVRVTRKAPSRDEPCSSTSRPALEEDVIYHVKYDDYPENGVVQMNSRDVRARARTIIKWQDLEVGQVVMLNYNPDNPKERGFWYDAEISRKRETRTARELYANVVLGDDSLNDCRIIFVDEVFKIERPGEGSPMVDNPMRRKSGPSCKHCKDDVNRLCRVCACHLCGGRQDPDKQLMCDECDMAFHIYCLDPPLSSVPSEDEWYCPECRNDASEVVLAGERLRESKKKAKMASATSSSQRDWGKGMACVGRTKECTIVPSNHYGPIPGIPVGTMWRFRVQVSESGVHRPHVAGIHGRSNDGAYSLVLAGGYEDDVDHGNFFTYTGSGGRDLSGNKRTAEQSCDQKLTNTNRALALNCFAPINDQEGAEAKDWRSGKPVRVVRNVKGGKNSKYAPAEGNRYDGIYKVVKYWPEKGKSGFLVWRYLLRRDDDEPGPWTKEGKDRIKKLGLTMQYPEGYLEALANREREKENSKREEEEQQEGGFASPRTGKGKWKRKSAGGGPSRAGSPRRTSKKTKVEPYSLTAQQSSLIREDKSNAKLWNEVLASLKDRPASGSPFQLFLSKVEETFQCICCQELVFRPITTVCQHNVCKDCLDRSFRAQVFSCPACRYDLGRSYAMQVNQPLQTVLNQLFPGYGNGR
ABHD5-PLIN5 inh = ABHD5-PLIN5 interaction inhibitors, primary screen, cell lysate, split luciferase complementation, luminescence. Perilipin-5 (Homo sapiens) + 1-acylglycerol-3-phosphate O-acyltransferase ABHD5 (Homo …. Split G. princeps luciferase complementation, 4 h. inhibition, % at 4 µM. 360,000 compounds, 0.78% hits. AID 602281, 2012;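 active = inhibition above the mean inhibition across every tested compound plus 3 SD, cut at about 22% in these data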
PRMT1 FP inh = PRMT1 methyltransferase inhibitors, primary screen, biochemical, fluorescence polarization. 370,000 compounds, 1.3% hits. recombinant PRMT1, activity-based probe fluorescence polarization. inhibition, % at 2.79 µM. Protein arginine N-methyltransferase 1 (Homo sapiens), Q99873. AID 652257, 2013;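 active = inhibition above about 21% made by adding two undisclosed values, limit read from the data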
rCAG RNA binder = binders of r(CAG) RNA repeats, primary screen, biochemical, fluorescence. r(CAG) RNA repeat, TO-PRO-1 dye displacement fluorescence. inhibition, % at 3 µM. 370,000 compounds, 1.3% hits. AID 651821, 2012;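 active = inhibition above the plate cutoff, the mean of all test compounds on that plate plus 3 SD, cut at about 35% in these data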;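 also: higher means more dye released from RNA so lower well fluorescence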
MBD2 DNA inh = inhibitors of MBD2 binding to methylated DNA, primary screen, biochemical, TR-FRET, DNA-binding domain, human; Methyl-CpG-binding domain protein 2 (Homo sapiens), Q9UBB5; MBD2 binding to methylated oligonucleotide; inhibition, % at 4.4 µM; 370,000 compounds, 0.31% hits; AID 686964, 2013; in the data active = inhibition above about 13%
Of the large screens only hits and unclear results are named; the others gave an inactive call.

CCOc1cc(NC(=O)c2ccco2)c(OCC)cc1NC(=O)CCc1ccccc1OC	LEDGF integ inh 15
C#CCN1C(=O)[C@]2(NCCc3c2[nH]c2ccc(OC)cc32)c2ccccc21	none (no result: ABHD5-PLIN5 inh)
CCNC(=O)N(C)[C@H]1C[C@H]2c3[nH]c4c(-c5cccc(C)c5)cccc4c3CCN2C[C@H]1[C@H](C)O	none (no result: ABHD5-PLIN5 inh)
O=S(=O)(c1ccc(C2=CSC3=NCCN23)cc1)N1CCOCC1	PRMT1 FP inh 24
CC(=O)Nc1ccc(C(=O)NCCc2ccccc2)cc1	UHRF1 MBD2 ctr 21
COC(=O)C1=C(C)N(Cc2cccc(C(F)(F)F)c2)C(=NCC2CC2)NC1c1ccc(F)cc1 (configuration not stated)	none (no result: ABHD5-PLIN5 inh)
CN(C(=O)CSc1nc2cc(C(=O)O)ccc2c(=O)n1Cc1ccccc1)C1CCS(=O)(=O)C1 (configuration not stated)	none
CCOc1ccc(N(CC(=O)Nc2c(C)n(C)n(-c3ccccc3)c2=O)S(=O)(=O)c2cccc3cccnc23)cc1	none (no result: ABHD5-PLIN5 inh)
CC(=O)Nc1ccc(CN2C(=O)C(C)ON=C2c2ccccc2-c2ccco2)cc1 (configuration not stated)	PRMT1 FP inh 23
CCOC(=O)c1sc(Nc2ccccc2Cl)nc1C	UHRF1 MBD2 ctr 26.6
CCOc1cc(/C=C(\CC(=O)O)c2nc3ccccc3s2)ccc1OC	none
COC1C(O)CCC2(CO2)C1C1(C)OC1CC=C(C)C (configuration not stated)	none (no result: ABHD5-PLIN5 inh)
C=CCNC(=O)Nc1ccc2c(c1)[C@@]1(CC(=O)N(CC(C)C)C1c1ccccc1)C(=O)N2C (some centres not stated)	none (no result: ABHD5-PLIN5 inh)
Cc1ccc(NC2=C/C(=N/S(=O)(=O)c3cccs3)c3ccccc3C2=O)cc1C	none
C#CCOCCOCCOCCNc1nc(N2CCN(C(=O)[C@H](CCC(=O)O)n3cc([C@@H](N)CCCCN)nn3)CC2)nc(N2CCN(C(=O)[C@H](CCCCN)n3cc([C@@H](N)CC(N)=O)nn3)CC2)n1	UHRF1 MBD2 ctr 48
COc1cc(NC(=S)N2CCN(Cc3ccccc3)CC2)cc(OC)c1	none
Cc1[nH]c2ccccc2c1CC(=O)Nc1ccc(Nc2cccnc2)c(-c2ccc(C(C)(C)C)cc2)c1	none (no result: ABHD5-PLIN5 inh)
CC(=O)C(Sc1nn(C)c(=S)s1)C(=O)Nc1ccccc1 (configuration not stated)	PRMT1 FP inh 24
CCN(C[C@H]1N[C@@](Cc2ccccc2)(C(=O)OC)[C@H]2C(=O)N(C)C(=O)[C@@H]12)S(=O)(=O)c1ccc(C(F)(F)F)cc1	none
Cc1c(Cl)c([N+](=O)[O-])nn1CCCC(=O)N1CCN(c2ccccc2)CC1	UHRF1 MBD2 ctr 31.2
C=CCOc1ccc(C(=O)N(Cc2ccc(N(C)C)cc2)C2CCS(=O)(=O)C2)cc1 (configuration not stated)	UHRF1 MBD2 ctr 63
CCOC(=O)C1=C(C(=O)OCC)C2N(Cc3ccccc3)c3ccccc3[C@@]23C[C@@H](C(=O)OC)N(S(=O)(=O)c2ccc(C(F)(F)F)cc2)C3=N1 (some centres not stated)	none (no result: ABHD5-PLIN5 inh)
CC(C)(C)c1ccc(S(=O)(=O)NCC2CCN(C(=O)C(=O)c3cccs3)CC2)cc1	none (no result: ABHD5-PLIN5 inh)
COC(=O)c1ccc(Cn2cnc3c(cnn3-c3ccc(Cl)cc3)c2=O)o1	UHRF1 MBD2 ctr 32
O=C(C1CCCN1S(=O)(=O)c1cccc2ccccc12)N1CCN(c2ccccc2)CC1 (configuration not stated)	none (no result: ABHD5-PLIN5 inh)
COC(=O)[C@]12CCCCC=C1N(Cc1ccc(OC)cc1)C(=O)[C@@H]2CC(=O)NCCCN1CCCC1=O	none (no result: ABHD5-PLIN5 inh)
CCN1CCc2nc(NC(=O)c3ccccc3)sc2C1	none
Cc1[nH]c2ccccc2c1C(=O)c1c(N)[nH]c(C(=O)c2ccc(Br)cc2)c1-c1ccc(Br)cc1	none (no result: ABHD5-PLIN5 inh)
Nc1cc2ccccc2cc1NS(=O)(=O)N1CCCCC1	none (no result: ABHD5-PLIN5 inh)
CCCc1ccc(-c2cc(NC(=O)Cc3c(C)[nH]c4ccccc34)ccc2Nc2cccnc2)cc1	none (no result: ABHD5-PLIN5 inh)
O=C(CSc1nc2ccccc2[nH]1)NN=Cc1ccccc1C(=O)O	none (no result: ABHD5-PLIN5 inh)
COc1ccc(CNS(=O)(=O)/C=C/c2ccc(OC)cc2CNC(=O)OC(C)(C)C)cc1	none (no result: ABHD5-PLIN5 inh)
O=C(CSCc1ccc(Cl)cc1Cl)Nc1ccccc1C(=O)Nc1ccc(C(=O)O)cc1	none
COc1ccc(S(=O)(=O)n2cccc2)cc1	UHRF1 MBD2 ctr 23
O=S(=O)(O)c1cc(O)c2c(O)c(N=Nc3cc(Cl)ccc3O)c(S(=O)(=O)O)cc2c1	ABHD5-PLIN5 inh 24 (no result: LEDGF integ inh, UHRF1 MBD2 ctr, PRMT1 FP inh, rCAG RNA binder, MBD2 DNA inh)
CCOC(=O)C1=CN(Cc2ccco2)S(=O)(=O)N(C)C1CC (configuration not stated)	UHRF1 MBD2 ctr 22
C[C@@H]1CN([C@@H](C)CO)S(=O)(=O)c2ccc(Br)cc2O[C@H]1CN(C)C(=O)Nc1ccc2c(c1)OCO2	UHRF1 MBD2 ctr 56.1
CCOC(=O)COc1ccccc1/C=C1/NC(=O)NC1=O	none
CSc1ccccc1NC(=O)NCCCl	UHRF1 MBD2 ctr 22
O=C(O)c1ccc(-c2ccc(/C=c3/sc4nc5ccccc5n4c3=O)o2)cc1Cl	UHRF1 MBD2 ctr 40
O=C(C(=O)N1CCN(S(=O)(=O)c2ccc(F)cc2)CC1)c1cccc(C(F)(F)F)c1	none (no result: ABHD5-PLIN5 inh)
C/C(=N/NC(=O)CN1CCN(Cc2ccccc2Cl)CC1)c1cccc(O)c1	none (no result: ABHD5-PLIN5 inh)
Cc1ccc(NS(=O)(=O)c2cccs2)nc1	UHRF1 MBD2 ctr 30.1
Cc1ccc(S(=O)(=O)NCc2ccccn2)cc1C	UHRF1 MBD2 ctr 23.0
COc1ccc(C)c2sc(N3CCCC3)nc12	UHRF1 MBD2 ctr 25
COC(=O)c1cccc(Cn2ccc3ccc(-c4ccc5ccn(C(=O)c6ccc(C)cc6)c5c4)cc32)c1	none (no result: ABHD5-PLIN5 inh)
COC(=O)[C@H]1C[C@@]2(O)CN(S(=O)(=O)c3ccc(C)cc3)C[C@@]2(OC(=O)NC2CCCC2)C[C@H]1C(=O)OC	UHRF1 MBD2 ctr 24
O=C(Cn1cc(COc2ccc(C(=O)c3ccccc3)cc2)nn1)c1ccc(O)cc1	UHRF1 MBD2 ctr 22.4
COc1ccc(/C=C/C(=O)O)cc1Cl	UHRF1 MBD2 ctr 43
Oc1cccc2ccc(/C=C/c3ccccc3Br)nc12	none
O=C(C[n+]1cc(-c2ccc(Cl)cc2)n2c1CCC2)N1c2ccccc2Sc2ccccc21	ABHD5-PLIN5 inh 23
Cc1noc(NS(=O)(=O)c2ccc(NC(=O)CC(C)C)cc2)c1C	none
Cc1ccc2cccc(OC(=O)c3cccnc3Oc3ccccc3)c2n1	none (no result: ABHD5-PLIN5 inh)
CCCCCCCCCCCC(=O)N/N=C/c1ccco1	UHRF1 MBD2 ctr 27.1
COC(=O)[C@H](C(C)C)N1Cc2nnn(Cc3ccc(C)cc3)c2-c2ccccc2S1(=O)=O	none (no result: ABHD5-PLIN5 inh)
